Results filed as inconclusive are left out. Activity calls are given as the source filed them. Calls follow the shape of the full dose curve.
How the values were obtained:
[1] = target: Acetylcholinesterase (Homo sapiens) (UniProt P22303); assay: Acetylcholinesterase (AChE) small molecule antagonists: colormetric cell-based qHTS assay (AID 1347395); also: nearly all actives have a fitted effect of over 30% in size; also: potency is read from the fitted curve at half-maximal effect
Summary of the method: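 Quantitative HTS in attached SH-SY5Y cells: 30 min compound exposure, then 90 min with acetylthiocholine and DTNB at 37 C; colour from thiocholine reports AChE activity.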

[2] = target: Acetylcholinesterase (Homo sapiens) (UniProt P22303); assay: Acetylcholinesterase (AChE) small molecule antagonists: enzyme-based qHTS assay (AID 1347397); details: Potency: AChE enzyme activity inhibition; outcome: AChE enzyme activity inhibition; also: nearly all actives have a fitted effect of over 55% in size; also: potency is read from the fitted curve at half-maximal effect
Summary of the method: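 Human recombinant acetylcholinesterase; substrate acetylthiocholine; thiocholine quantified with DTNB (colorimetric). Compound preincubation 30 min RT; reaction 10 min RT.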

[3] = target: Acetylcholinesterase (Homo sapiens) (UniProt P22303); assay: Acetylcholinesterase (AChE) small molecule antagonists: fluorescence cell-based qHTS assay (AID 1347398); details: Potency: AChE activity; outcome: AChE activity; also: nearly all actives have a fitted effect of over 50% in size; also: potency is read from the fitted curve at half-maximal effect
Summary of the method: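 Thiocholine generated from acetylthiocholine by SH-SY5Y cell AChE is detected with Thiolite Green (Ex/Em 490/520 nm) after 40 min at room temperature, following 30 min compound pretreatment at 37 C.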

[4] = target: Acetylcholinesterase (Homo sapiens) (UniProt P22303); assay: Acetylcholinesterase (AChE) small molecule antagonists: enzyme-based qHTS assay with human liver microsomes (AID 1347399); details: Potency: qHTS inhibition; outcome: qHTS inhibition; also: nearly all actives have a fitted effect of over 60% in size
Summary of the method: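 Recombinant human AChE (50 mU/mL in the enzyme mix) and human liver microsomes (0.25 mg/mL final) were preincubated with compound and NADPH (0.25 mg/mL final) for 30 min at 37 C. Acetylthiocholine/DTNB was then added; thiocholine was read colorimetrically after 10 min at room temperature.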

Measured: Potency

Chain of Acetylcholinesterase (Homo sapiens) (P22303 whole entry, looked up): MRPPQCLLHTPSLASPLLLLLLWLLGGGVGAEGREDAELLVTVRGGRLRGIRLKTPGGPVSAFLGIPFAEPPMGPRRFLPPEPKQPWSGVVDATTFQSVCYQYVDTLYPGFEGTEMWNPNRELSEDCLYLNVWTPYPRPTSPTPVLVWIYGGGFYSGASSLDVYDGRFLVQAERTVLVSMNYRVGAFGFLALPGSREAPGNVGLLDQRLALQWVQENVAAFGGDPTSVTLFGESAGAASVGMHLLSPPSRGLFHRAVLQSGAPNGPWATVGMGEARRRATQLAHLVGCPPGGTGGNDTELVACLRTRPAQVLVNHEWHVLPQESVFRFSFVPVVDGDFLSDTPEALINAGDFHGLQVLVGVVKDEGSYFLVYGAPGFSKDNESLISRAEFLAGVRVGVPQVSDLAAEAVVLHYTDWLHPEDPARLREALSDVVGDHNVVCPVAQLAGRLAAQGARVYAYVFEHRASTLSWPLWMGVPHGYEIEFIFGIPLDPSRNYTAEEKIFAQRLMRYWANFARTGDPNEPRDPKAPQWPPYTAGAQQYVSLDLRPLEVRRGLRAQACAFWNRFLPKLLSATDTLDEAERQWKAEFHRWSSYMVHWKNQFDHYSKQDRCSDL

CC(C)c1ccccc1
inactive: [1] | [2] | [3] | [4]

CCCCOC(=O)CCCCC(=O)OCCCC
inactive: [1] | [2] | [3] | [4]

CCCCCCCCSCc1cc(C)c(O)c(CSCCCCCCCC)c1
inactive: [1] | [2] | [3] | [4]

CCCCOC(=O)CCCCCCCC(=O)OCCCC
inactive: [1] | [2] | [3] | [4]

Cc1oc2c(NC(=O)c3c(Cl)cccc3Cl)cccc2c1C(C)(C)O
inactive: [1] | [2] | [3] | [4]

N#CCCOCCOCCC#N
inactive: [1] | [2] | [3] | [4]

COc1c2occc2c(OC)c2c(=O)cc(C)oc12
inactive: [1] | [2] | [3] | [4]

O=S(O)CO
inactive: [1] | [2] | [3] | [4]

Cc1cccc(C)c1NC(=O)c1ccccc1C(=O)O
inactive: [1] | [2] | [3] | [4]

CCCCNc1ccc(C(=O)OCCOCCOCCOCCOCCOCCOCCOCCOCCOC)cc1
inactive: [1] | [2] | [3] | [4]

COc1ccc(/C=C/S(=O)(=O)NC(=O)c2ccc(C)cc2Cl)cc1
inactive: [1] | [2] | [3] | [4]

CCCCCCCCOCCCN
inactive: [1] | [2] | [3] | [4]

O=CC=C(c1ccccc1)c1ccccc1
inactive: [1] | [2] | [3] | [4]

Cc1ccccc1C#N
inactive: [1] | [2] | [3] | [4]

CC(=O)OCCc1ccccc1
inactive: [1] | [2] | [3] | [4]

N#CCc1cccc(C(F)(F)F)c1
inactive: [1] | [2] | [3] | [4]

C/C=C/C=C/COC(=O)C(C)C
inactive: [1] | [2] | [3] | [4]

CN(C1CCCCC1)S(=O)(=O)c1ccccc1N
inactive: [1] | [2] | [3] | [4]

C=C(C)CCO
inactive: [1] | [2] | [3] | [4]

N=C(N=C(N)N)N1CCOCC1
inactive: [1] | [2] | [3] | [4]

CCOC(=O)c1ncn2c1CN(C)C(=O)c1cc(F)ccc1-2
inactive: [1] | [2] | [3] | [4]

O=P(O)(O)OCC(O)CO (centres undefined)
inactive: [1] | [2] | [3] | [4]

c1coc(Cn2cccc2)c1
inactive: [1] | [2] | [3] | [4]

O=C1CCCN1CCO
inactive: [1] | [2] | [3] | [4]

COc1ccc(OC)c(Cl)c1
inactive: [1] | [2] | [3] | [4]

COc1cc2nc(N(C)CCCNC(=O)C3CCCO3)nc(N)c2cc1OC (centres undefined)
active: [1] 17.4 µM | [2] 24.5 µM | [3] 15.5 µM
inactive: [4]

SCCSCCS
inactive: [1] | [2] | [3] | [4]

CCCCC1=NC2(CCCC2)C(=O)N1Cc1ccc(-c2ccccc2-c2nn[nH]n2)cc1
inactive: [1] | [2] | [3] | [4]

COc1ccc(C2C(=O)c3ccccc3C2=O)cc1
inactive: [1] | [2] | [3] | [4]

CC(C)CCOC(=O)CC(C)C
inactive: [1] | [2] | [3] | [4]

NC(=O)c1c(Cl)cccc1Cl
inactive: [1] | [2] | [3] | [4]

C=CCn1cc[n+](C)c1
inactive: [1] | [2] | [3] | [4]

CC1COc2c(N3CCN(C)CC3)c(F)cc3c(=O)c(C(=O)O)cn1c23 (centres undefined)
inactive: [1] | [2] | [3] | [4]

CCCCCCOC(=O)C(C)CC (centres undefined)
inactive: [1] | [2] | [3] | [4]

CN=C(NC#N)NCCSCc1csc(N=C(N)N)n1
inactive: [1] | [2] | [3] | [4]

C[C@H]1O[C@@H](O[C@H]2CC[C@@]3(C)[C@H](CC[C@@H]4[C@@H]3C[C@@H](O)[C@]3(C)[C@@H](C5=CC(=O)OC5)CC[C@]43O)C2)C[C@H](O)[C@@H]1O[C@H]1C[C@H](O)[C@H](O[C@H]2C[C@H](O)[C@H](O[C@@H]3O[C@H](CO)[C@@H](O)[C@H](O)[C@H]3O)[C@@H](C)O2)[C@@H](C)O1
inactive: [1] | [2] | [3] | [4]

CCC1(CO)COCOC1
inactive: [1] | [2] | [3] | [4]

C=CC/C=C/C/C=C/C/C=C/C
inactive: [1] | [2] | [3] | [4]

CC(O)CN(CCCN(C)C)CCCN(C)C (centres undefined)
inactive: [1] | [2] | [3] | [4]

CCc1ccc(C=O)cc1
inactive: [1] | [2] | [3] | [4]

COc1ccc2cc(CCC(C)=O)ccc2c1
inactive: [1] | [2] | [3] | [4]
